Screening results: PubChem BioAssay, Sanford-Burnham Center for Chemical Genomics
eIF4H inh: human eIF4H binding inhibitors, primary screen, translation initiation inhibitor project, biochemical, uHTS, fluorescence polarization; Eukaryotic translation initiation factor 4H (Homo sapiens), Q15056; eIF4H fluorescence polarization binding assay; inhibition, % at 35 µM; hit rate 0.94% among 290,000; AID 2012, 2009;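 also: calls also rest on retests at 20 µM and on dose response follow-up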
CendR NRP1 mod: modulators of CendR peptide binding to NRP-1, primary screen, biochemical, fluorescence polarization, uHTS; Neuropilin-1 (Homo sapiens), O14786; FAM-RPARPAR peptide binding to NRP-1; inhibition, % at 25 µM; hit rate 0.85% among 360,000;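 active = inhibition or corrected inhibition above about 18%, plus a signal ratio from 0.5 to 1.5, limit read from the data, passing the limit was not always enough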
PABP1 MLLE inh: inhibitors of PABP1 MLLE–PAM2 peptide binding, primary screen, biochemical, fluorescence polarization, FITC-PAM2, GST-MLLE; Polyadenylate-binding protein 1 (Homo sapiens), P11940; AID 588489, 2011; hit rate 0.36% among 360,000; inhibition, % at 20 µM; in the data active = inhibition above about 35%, passing the limit was not always enough;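 also: plate controls were DMSO wells with GST-MLLE for no effect and wells lacking GST-MLLE protein for full effect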
PABP FP inh: PABP poly(A) RNA binding inhibitors, primary screen, biochemical, fluorescence polarization, uHTS; inhibition, % at 35 µM; AID 2014, 2009; hit rate 1% among 290,000; Polyadenylate-binding protein 1 (Homo sapiens), P11940;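 also: calls also rest on retests at 20 µM and on dose response follow-up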
An asterisk follows results filed as active. This is a sample that favours compounds with a hit; in the whole collection about 2.1% have one here. Unless noted, no rule for the calls is given here.

Results for Cc1nnc(SCC(=O)Nc2sccc2C#N)n1Cc1ccccc1 ?
eIF4H inh: 29*; CendR NRP1 mod: -10; PABP1 MLLE inh: -12; PABP FP inh: 70*

How did CC1(C)CC2=C(CO1)C(=S)NC(c1ccccc1)N2CC1CCCO1 (stereo unspecified) do in these assays?
eIF4H inh: 4; CendR NRP1 mod: 0; PABP1 MLLE inh: 42*; PABP FP inh: 9

What do the screens show for `Cc1ccc(NC(=O)[C@H](CC(C)C)NC(=O)[C@@H]2Cc3ccccc3CN2)cc1`?
eIF4H inh: -9; CendR NRP1 mod: 21*; PABP1 MLLE inh: 0; PABP FP inh: 2

Results for CC1(C)CC(=O)C=C(c2cccs2)C1 ?
CendR NRP1 mod: 0; PABP1 MLLE inh: 0

Results for CCCCCCCCCc1conc1C(=O)CP(=O)(OC)OC ?
CendR NRP1 mod: 0

What do the screens show for `O=C1C(Cl)=C(N2CCC(C(=O)O)CC2)C(=O)c2ccccc21`?
eIF4H inh: 13; CendR NRP1 mod: 35*; PABP1 MLLE inh: 55*; PABP FP inh: 34

How did Cc1cccc(C)c1NC(=O)c1cccc(N2C(=O)C3CCC(C)CC3C2=O)c1 (stereo unspecified) do in these assays?
eIF4H inh: -13; CendR NRP1 mod: 1; PABP1 MLLE inh: -4; PABP FP inh: -18

What do the screens show for `O=C(NC(=S)N1CCCC1)c1ccccc1Cl`?
eIF4H inh: 5; CendR NRP1 mod: 9; PABP1 MLLE inh: 25; PABP FP inh: 6

What do the screens show for `Cc1ccc2oc(=O)c3cc(C(=O)NCCCN4C(C)CCCC4C)sc3c2c1` (stereo unspecified)?
eIF4H inh: -8; CendR NRP1 mod: 1; PABP1 MLLE inh: -9; PABP FP inh: 6

How did NC(=O)CN(c1ccccc1)C1SC(=O)N(Cc2ccccc2)C1=O (stereo unspecified) do in these assays?
eIF4H inh: -2; CendR NRP1 mod: 8; PABP1 MLLE inh: 45*; PABP FP inh: -14

Results for CN(C)c1ccc(CN(C(=O)c2cccs2)C2CCS(=O)(=O)C2)cc1 (stereo unspecified) ?
eIF4H inh: 7; CendR NRP1 mod: 5; PABP1 MLLE inh: -11; PABP FP inh: -4

What do the screens show for `Cc1ccc(OCCC(=O)OCC(=O)Nc2ccc(F)cc2)cc1`?
CendR NRP1 mod: -5; PABP1 MLLE inh: -4

What do the screens show for `Cn1c(CNC(=O)c2ccccc2F)nnc1SCC(=O)NCc1ccccc1`?
eIF4H inh: 21; CendR NRP1 mod: 7; PABP1 MLLE inh: 7; PABP FP inh: -13

How did CCc1ccc(NC(=O)C(=O)N/N=C(\C)CC(=O)Nc2ccccn2)cc1 do in these assays?
eIF4H inh: 98; CendR NRP1 mod: 0; PABP1 MLLE inh: 16; PABP FP inh: 12*

What do the screens show for `O=C(Cn1ccc(NC(=O)OCc2ccccc2)nc1=O)NCc1ccc2[nH]ccc2c1`?
CendR NRP1 mod: 24*; PABP1 MLLE inh: 2

What do the screens show for `COc1ccc(-c2csc(NC(=O)CSc3n[nH]c(N)n3)n2)cc1`?
eIF4H inh: -7; CendR NRP1 mod: -9; PABP1 MLLE inh: 37*; PABP FP inh: -11

Results for O=S(=O)(NCc1ccc(F)cc1)c1ccc(-n2cccn2)cc1 ?
eIF4H inh: 0; CendR NRP1 mod: 21*; PABP1 MLLE inh: -12; PABP FP inh: 4

How did C/C(=N\NC(=O)c1cc(-c2ccc(Br)s2)[nH]n1)c1ccncc1 do in these assays?
eIF4H inh: -10; CendR NRP1 mod: 8; PABP1 MLLE inh: -25; PABP FP inh: 4

What do the screens show for `Cc1ccc(OCC(O)CNC2CCCC2)c(C)c1` (stereo unspecified)?
eIF4H inh: 4; CendR NRP1 mod: 0; PABP1 MLLE inh: -8; PABP FP inh: -9

How did Cc1ccc(S(=O)(=O)NC(=O)C2(C)CCN2C(=O)CCc2ccc(Cl)cc2Cl)cc1 (stereo unspecified) do in these assays?
CendR NRP1 mod: -6; PABP1 MLLE inh: 2

What do the screens show for `O=C(CSc1nc2ccccc2n1Cc1ccccc1Cl)N/N=C/c1ccccc1C(=O)O`?
eIF4H inh: 3; CendR NRP1 mod: 40*; PABP1 MLLE inh: -21; PABP FP inh: 14

Results for Cc1ccc(N(C)C(=O)c2cnn(-c3ccccc3)c2C)c(C)c1 ?
eIF4H inh: 7; CendR NRP1 mod: 5; PABP1 MLLE inh: 12; PABP FP inh: 1

How did CCCCN1C(=O)NC(NC(=O)c2ccco2)(C(F)(F)F)C1=O (stereo unspecified) do in these assays?
eIF4H inh: 10; CendR NRP1 mod: 5; PABP1 MLLE inh: 3; PABP FP inh: 5

Results for CCOC(=O)c1ccc(N2CCN(C(=O)c3ccccc3)CC2)c(NC(=O)c2ccco2)c1 ?
eIF4H inh: 2; CendR NRP1 mod: 31*; PABP1 MLLE inh: 9; PABP FP inh: 7

Results for C/C(=N\NC(=O)c1ccc(-c2ccccc2)cc1)c1ccco1 ?
eIF4H inh: -11; CendR NRP1 mod: 13; PABP1 MLLE inh: 2; PABP FP inh: -2

Results for CCC(C)c1ccc(NC(=O)C2CC3CCC2C3)cc1 (stereo unspecified) ?
CendR NRP1 mod: 6; PABP1 MLLE inh: 22

Results for CCCn1nc(C(=O)Nc2cc(OCC)c(N3CCOCC3)cc2OCC)c2ccccc2c1=O ?
CendR NRP1 mod: 22*; PABP1 MLLE inh: 7

Results for COc1ccc(NC(=O)C2Cc3c(-c4ccco4)ccnc3O2)cc1OC (stereo unspecified) ?
CendR NRP1 mod: -3; PABP1 MLLE inh: -9

What do the screens show for `COc1ccc(NC(=O)COC(=O)c2c3c(nc4ccccc24)CCCC3)cc1`?
eIF4H inh: 2; CendR NRP1 mod: 2; PABP1 MLLE inh: 6; PABP FP inh: -5

Results for CCOc1ncccc1C(=O)N1CCN(S(=O)(=O)c2ccc3c(c2)OCCO3)CC1 ?
CendR NRP1 mod: 8; PABP1 MLLE inh: -19

How did O=C1/C(=C/c2cccs2)CCC/C1=C\c1cccs1 do in these assays?
eIF4H inh: 72*; CendR NRP1 mod: -31; PABP1 MLLE inh: -20; PABP FP inh: 53*

How did COC(=O)C1=C(C)NC(C)=C(C(=O)OC)C1C(=O)OCC(=O)c1ccc(Br)cc1 do in these assays?
CendR NRP1 mod: 8; PABP1 MLLE inh: -8

What do the screens show for `COC(=O)c1sc(NC(=O)c2ccco2)nc1C`?
eIF4H inh: -1; CendR NRP1 mod: 3; PABP1 MLLE inh: -1; PABP FP inh: 6

Results for Cc1cc(C)n2nc3nc(N4CCCCC4)nc(-c4ccco4)c3c2n1 ?
eIF4H inh: 72*; CendR NRP1 mod: -20; PABP1 MLLE inh: 3; PABP FP inh: 56*

What do the screens show for `Cc1ccc(NC(=O)c2ccc3c(c2)OCCO3)cc1S(=O)(=O)Nc1cccc(Cl)c1`?
eIF4H inh: -8; CendR NRP1 mod: 37*; PABP1 MLLE inh: 1; PABP FP inh: 4
